# According to PubChem BioAssay (NCI):
# This is part of a sample that, as a whole, favours compounds with a hit. Of some 83,000 tested, about 20% had one in any assay.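 Negative percent growth values reflect cell death: -40 means 40% of the cells present at the start died, and -100 means all died.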 Unmarked numbers belong to inactive results. Calls of active or inactive are those of the source. Rule for the calls: active = growth percent below 10; inactive = the rest.
# How the values were obtained:
# Test in all cases: NCI-60 one-dose screen, 48 h (100 = growth as untreated, 0 = no growth, -100 = all killed)
# Details in all cases: 10 µM
# DU-145 prostate = tested on: DU-145 prostate
# MALME-3M melanoma = tested on: MALME-3M melanoma
# MDA-MB-231 breast = tested on: MDA-MB-231 breast
# RXF 393 renal = tested on: RXF 393 renal
# UACC-257 melanoma = tested on: UACC-257 melanoma
# M14 melanoma = tested on: M14 melanoma
# HCT-15 colon = tested on: HCT-15 colon
# HT29 colon = tested on: HT29 colon
# PC-3 prostate = tested on: PC-3 prostate
# SK-MEL-5 melanoma = tested on: SK-MEL-5 melanoma
# UACC-62 melanoma = tested on: UACC-62 melanoma
# LOX IMVI melanoma = tested on: LOX IMVI melanoma
# SK-MEL-28 melanoma = tested on: SK-MEL-28 melanoma
# K-562 leukemia = tested on: K-562 leukemia
# SF-268 CNS = tested on: SF-268 CNS
# SF-295 CNS = tested on: SF-295 CNS
# SF-539 CNS = tested on: SF-539 CNS
# SNB-75 CNS = tested on: SNB-75 CNS
# SNB-19 CNS = tested on: SNB-19 CNS
# U251 CNS = tested on: U251 CNS
SMILES,growth (DU-145 prostate),growth (MALME-3M melanoma),growth (MDA-MB-231 breast),growth (RXF 393 renal),growth (UACC-257 melanoma),growth (M14 melanoma),growth (HCT-15 colon),growth (HT29 colon),growth (PC-3 prostate) [%],growth (SK-MEL-5 melanoma),growth (UACC-62 melanoma),growth (LOX IMVI melanoma),growth (SK-MEL-28 melanoma),growth (K-562 leukemia),growth (SF-268 CNS) [%],growth (SF-295 CNS),growth (SF-539 CNS),growth (SNB-75 CNS),growth (SNB-19 CNS),growth (U251 CNS)
CC(C)[N+]1(C)C2CC[C@@H]1CC(OC(=O)C(CO)c1ccccc1)C2 (some centres undefined),117%,103%,98.8%,120%,96.9%,110%,107%,106%,92.4,95.6%,108%,94.5%,122%,,,,,,,
c1ccc(/C(=N\Nc2ccc3ccccc3n2)c2ccccn2)cc1,,,29.8%,,16%,-41.8% (active),25.7%,26.2%,19.4,-51.3% (active),-49.5% (active),-13.5% (active),20.5%,8.58% (active),19.6,-15.8% (active),-12.4% (active),-9.74% (active),26.1%,7.94% (active)
CN(C)c1ncnc2c1nnn2C1OC(CO)C(O)C1O (centres undefined),15.9%,-10.4% (active),36.5%,-2.59% (active),11.8%,-13.2% (active),7.45% (active),0.427% (active),21.7,-12.6% (active),-32.9% (active),9.03% (active),12.6%,,24.9,6.4% (active),-2.72% (active),28.3%,33.9%,
CNC(=O)c1c(I)c(NC(C)=O)c(I)c(C(=O)O)c1I,113%,112%,95.5%,115%,114%,,105%,103%,93,108%,98.5%,94.5%,114%,,108,119%,109%,87.3%,96.2%,102%
CC(C)=CCC/C(C)=C/CC/C(C)=C/CC/C=C(\C)CC/C=C(\C)CCC(=O)Nc1ccn(C2OC(CO)C(O)C2(F)F)c(=O)n1 (centres undefined),,,65.2%,,18.5%,2.42% (active),50.9%,36.2%,37.2,-63.4% (active),22%,5.76% (active),60%,26.7%,19.9,-41.3% (active),-22.3% (active),4.15% (active),23.4%,20.5%
Cc1cc(C(C#N)c2ccc(Cl)cc2)c(Cl)cc1NC(=O)c1cc(I)cc(I)c1O (centres undefined),72.7%,58.1%,46.6%,48.9%,71.3%,32.3%,28.8%,58%,13.8,,11.5%,75.1%,63.5%,,33.7,-20.9% (active),31.5%,112%,39.3%,40.4%
O=C1c2c(c(=O)[nH]c3ccccc23)CCN1Cc1ccccc1,122%,,98.4%,111%,104%,102%,96.6%,99.3%,84.9,108%,97.1%,,107%,,110,104%,90.4%,79.8%,99.6%,103%
CC(=O)OC1CC2C(C)(C)CCC[C@]2(C)C2=C1C(O)=C(C(C)C)C(=O)C2=O (some centres undefined),-62.7% (active),,-17.8% (active),-59.8% (active),-12% (active),-43% (active),-23.1% (active),17.2%,,-99.7% (active),-60.1% (active),-43% (active),-42.8% (active),,15.7,-53.1% (active),-7.95% (active),-13.3% (active),21.6%,19.5%
CC(C)C1=C(O)C2=C(C(=O)C1=O)[C@@]1(C)CCCC(C)(C)[C@@H]1CC2,81.6%,,103%,84.3%,78.7%,80.7%,44.2%,99%,,70.1%,80%,56.9%,73.4%,,63.4,43.3%,90%,78.5%,53.4%,50%
CCCCCOC(=O)Nc1nc(=O)n(C2O[C@H](C)[C@@H](O)[C@H]2O)cc1F (some centres undefined),115%,103%,90.9%,98.1%,96.2%,108%,101%,99.9%,90.9,99.8%,,100%,115%,,95.4,98.1%,101%,77.1%,101%,94.8%
Cc1cn(-c2cc(F)cc(NC(=O)c3ccc(C)c(Nc4nccc(-c5cccnc5)n4)c3)c2)cn1,65.4%,,6.14% (active),-1.37% (active),23.1%,60.2%,74.9%,2.89% (active),68.6,,40.9%,17%,28.2%,,67.3,,-39.8% (active),-20.8% (active),6.01% (active),
Nc1cc(-c2ccc(Cl)cc2)nn1-c1nc2ccccc2nc1Cc1ccccc1,,101%,75.1%,78.7%,101%,89.6%,74.4%,69.7%,,86.7%,87.8%,93.3%,92.9%,,,,99.5%,84.4%,89.9%,90.8%
CC(=O)COc1ccc(Cl)cc1Cl,106%,,105%,107%,112%,110%,107%,105%,102,99.8%,,94.9%,113%,,109,103%,114%,,118%,97.9%
O=C(CCCCCCC(=O)Nc1ccccc1)NO,3.46% (active),1.69% (active),16.4%,-39.9% (active),-26% (active),23%,33.9%,7.15% (active),10.4,-54.4% (active),,-3.4% (active),5.94% (active),,14.9,-22.6% (active),16.8%,18%,25%,-20.1% (active)
